# In PubChem BioAssay (NCATS):
# Records with an inconclusive call do not appear. Values without a mark were called inactive. The call rests on the fitted dose curve.
# Assay: Cell Viability - MRC5 (AID 434);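 further: potency reflects cytotoxicity seen as loss of intracellular ATP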
# Details: MRC5 lung fibroblast viability, qHTS
# Source text: NIH Chemical Genomics Center [NCGC]
# NIH Molecular Libraries Screening Centers Network [MLSCN]
# National Institutes of Environmental Health Sciences [NIEHS]
# National Toxicology Program [NTP]
# We have developed a 1536-well cell-based assay for quantitative high throughput screening (qHTS) against a number of cell lines to determine in vitro cytotoxicity of small molecules. This particular assay uses the MRC5 cell line which is derived from normal human lung fibroblasts.
# NCGC Assay Protocol Summary:
# The CellTiter-Glo luminescent cell viability assay (Promega) is a homogeneous method to measure the number of viable cells in culture. The end point readout of this assay is based on quantitation of intracellular ATP, an indicator of metabolic activity, using the luciferase reaction. Luciferase catalyzes the oxidation of beetle Luciferin to oxyluciferin and light in the presence of ATP. The luminescent signal is proportional to amount of ATP present.
# Using the CellTiter-Glo luminescent cell viability assay, the amount of cellular ATP was measured in the MRC5 cell line with complete culture medium following compound treatment for 40 hours. The assay was performed in opaque white Kalypsys 1536-well plates. In the screen, tamoxifen and doxorubicin were used as positive controls. Library compounds were measured for their ability to cause acute toxicity in the cell line, as reflected by a decrease in intracellular ATP levels, in a concentration-dependent manner. Data were normalized to the controls for basal activity (DMSO only) and 100% inhibition (100 uM tamoxifen). AC50 values were determined from concentration-response data modeled with the standard Hill equation.
# qHTS protocol for CellTiter Glo MRC5 cellular assay
# [Step] [Parameter] [Value] [Description]
# 1. Reagent; 5 uL; 1500 MRC5 cells/well
# 2. Time; 5 hr; 37 °C incubation
# 4. Controls; 23 nL; Tamoxifen 0.34 uM to 100 uM & Doxorubicin 0.02 nM to 100 uM
# 5. Time; 40 hr; 37 °C incubation
# 6. Reagent; 5 uL; CellTiter Glo reagent
# 7. Time; 20 min; Room Temperature
# 8. Detection; Luminescence; Viewlux plate reader
# Keywords: cell viability, cytotoxicity, MRC5 cell line, luminescence, NTPHTS, NTPHTS_NCGC, NIEHS, EPA, DSSTox, MLSMR, MLSCN, NIH Roadmap, qHTS, NCGC
# Potency means the concentration at half of the fitted maximal effect.
row,SMILES,Potency [µM]
1,O=C(Cc1ccccc1)OCc1ccccc1,> 92
2,CCCCNC(=O)n1c(NC(=O)OC)nc2ccccc21,> 92
3,C=CC(=O)OCCN(C)C,> 92
4,CCBr,> 92
5,Nc1cc(Cl)ccc1O,> 92
6,ClCCCCl,> 92
7,CC(C)(Cl)[N+](=O)[O-],> 92
8,O=C(O)c1cccc(Cl)c1,> 92
9,ClC(Cl)Br,> 92
10,c1ccc2c(c1)CCNC2,> 92
11,Nc1ccc(Oc2ccc(N)cc2)cc1,> 92
12,Nc1cc(Cl)cc(C(=O)O)c1Cl,> 92
13,CC(C)CON=O,> 92
14,O=c1ccc(=O)[nH][nH]1,> 92
15,CN(C)N=O,> 92
16,c1ccoc1,> 92
17,CC12CC1(C)C(=O)N(c1cc(Cl)cc(Cl)c1)C2=O (stereo not given),> 92
18,C=CCO,> 92
19,Nc1ccc([N+](=O)[O-])cc1N,> 92
20,Cc1coc2c1CCC(C)C2 (stereo not given),> 92

row,SMILES,Potency [µM]
1,CC(C)(C)OOC(=O)c1ccccc1,> 92
2,CN(C)c1ccc(N(C)C)cc1,> 92
3,O=C(O)C(Cl)Br (stereo not given),> 92
4,ClC(Cl)C(Cl)Cl,> 92
5,C=CC(=O)OCCO,> 92
6,CN(C)C(=O)Nc1cccc(C(F)(F)F)c1,> 92
7,Nc1ccc(-c2ccc(N)cc2)cc1,> 92
8,CC(C)Br,> 92
9,Nc1ccc(Cc2ccc(N)c(Cl)c2)cc1Cl,> 92
10,O=[N+]([O-])c1ccccc1CCl,> 92
11,Oc1cccc(Cl)c1Cl,> 92
12,C[N+](=O)[O-],> 92
13,CC(C)(C)c1ccccc1O,> 92
14,CCCCOC(=O)c1ccccc1N,> 92
15,Clc1ccc(C(Cl)(Cl)Cl)cc1Cl,> 92
16,c1ccc(C2CO2)cc1 (stereo not given),> 92
17,Cc1ccc(OP(=O)(Oc2ccc(C)cc2)Oc2ccc(C)cc2)cc1,> 92
18,BrCCc1ccccc1,> 92
19,CCOP(=S)(OCC)Oc1nc(Cl)c(Cl)cc1Cl,> 92
20,O=NN1CCCCC1,> 92
